PubChem BioAssay AID1508600 (Functional Genomics Laboratory (NCATS/FGL), 2020)
The campaign covered roughly 53,000 sequences. About 3,700 (7%) were called active.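 How the source made its calls: active means gene knockdowns whose robust z-score for IL-1 alpha signal is at least 2 or at most -2, so actives lie on both sides; inactive means the rest.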 Many of the other results were omitted from the sample, so actives are more common in it than they were.

Assay: Components of the Cytosolic LPS Sensing Pathway: Gene Identification via Genome-wide siRNA Screen;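 further: robust z of the log signal after scaling to non-targeting control siRNA wells of the plate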
Details: RAW264.7 macrophages, IL-1a HTRF, actives lie on both sides, screened at 100 nM (by protocol), cells primed 5 h with Pam3CSK4 first
Procedure, shortened: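 Knockdown: 100 nM siRNA, 48h, RAW264.7. Stimulation: Pam3CSK4 5 h, then LipidA via TransIT-TKO 24 h. Output: supernatant IL-1a HTRF, negative-control-normalized, log robust z-score; viability by CellTiter-Glo.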

Row | Sequence | z-score
1 | CCUGUUCUGUUAUCAACGGTT against Plxdc1 | 0.123 (inactive)
2 | CGAAGAGAUCAGUAAUAUGTT against Kif21a | 0.31 (inactive)
3 | GGAGCCCAGGAAGAUGACATT against Cyp2c54 | -3.15 (active)
4 | GGUUAUUUCCCUGUUUUCATT against Olfr532 | 1.5 (inactive)
5 | GCUGUUUGAAGCUGAUACCTT against Fads3 | -0.0526 (inactive)
6 | GGAAAGAAGAACCAAGCUCTT against Med6 | -1.01 (inactive)
7 | GGAAGACGUAUUUGUACACTT against Ybx1 | -0.523 (inactive)
8 | GGUCAAAGUCUAGGAGUUUTT against Spp1 | 2.56 (active)
9 | GGACAGUGUAGUCAAAAAATT against Cx3cr1 | 0.149 (inactive)
10 | GGCCAUUAACAGCAGUCUGTT against Kifc5b | -1.71 (inactive)
11 | GGCAGUCAAUAGUGGCCUGTT against Bcor | 1.12 (inactive)
12 | GGGCUUUGGAUGAACUGCATT against Cldn17 | -0.0702 (inactive)
13 | CCUCGAAUGCAGACGUACGTT against Sdhb | 1.67 (inactive)
14 | GCGGGAACUUAAAGUUUACTT against Yars | 3.18 (active)
15 | CCAGAUUGUCACUUGCUACTT against Skint3 | 1.25 (inactive)
16 | GGAUCCGUGAAUGUAGUCATT against Rapgef4 | -0.793 (inactive)
17 | GGGAGCAUCAAACAACAAUTT against Tbr1 | 0.742 (inactive)
18 | GGAGACAGCAUUCAUUUAUTT against Wnt16 | 0.94 (inactive)
19 | GGAGCAGUCUCCUUUUUGUTT against Pcnp | 2.14 (active)
20 | GGCUUCUUCAGAUCCUAAATT against Olfr554 | -0.615 (inactive)
21 | GGUUAUUUCGGGAGAUAAGTT against Nudcd1 | -0.351 (inactive)
22 | GGCGUGAACCAAACAGACUTT against Calcrl | -0.604 (inactive)

Row | Sequence | z-score
23 | GGUGGUGAAGCUAAAGCAGTT against Prkaca | -1.58 (inactive)
24 | GGUCUUAAAGCAUGAGAAGTT against Med8 | 0.541 (inactive)
25 | GGAAAUGUACAAGACUGAUTT against Anxa2 | 2.29 (active)
26 | GGCAUGGCUGGCAAAAACATT against Ppp1r15a | -1.85 (inactive)
27 | GGUGCAUGACCUGACAAAGTT against Fermt3 | 2.5 (active)
28 | GCCACUACAUAAAAUAGUCTT against Ube2z | 0.0966 (inactive)
29 | CGCCAGCAGAACUCAAAUATT against Gm11992 | 0.623 (inactive)
30 | CCGACACAAGAUGCUCAGUTT against Tmem9 | -2.3 (active)
31 | GGUUUCUUCUUCUGUUCAUTT against Ostc | 1.13 (inactive)
32 | CCCAAGUGGUAAGAUUGGUTT against Rps3 | 0.123 (inactive)
33 | GGUCCACAAUGGCAUCAUATT against Elf4 | 2.13 (active)
34 | CCAAGUUUUUAUGCAGAUATT against Pip5k1b | 1.6 (inactive)
35 | GGGAAAAACUCUGUGUGUATT against Coasy | -0.25 (inactive)
36 | GGUUCUUUUCAGCUCAUUATT against Toporsl | -0.0962 (inactive)
37 | GGCAGUACAACUGGUCUACTT against 0610040J01Rik | 2.21 (active)
38 | GGUAAUGUACCUAAUAUUGTT against Cnn1 | 0.307 (inactive)
39 | GGGCCAGCAAGGAAAGAAUTT against Pitx2 | -1.37 (inactive)
40 | GGAAAGAUGUCAAAGAAAUTT against Gnat2 | -1.14 (inactive)
41 | GGGUCAUCCACUUUGUCAGTT against Fam177a | -0.584 (inactive)
42 | CCUCAUCCAACAUACCUAUTT against Olfr665 | -0.665 (inactive)
43 | CGCAUAGAGCCUGUCCUCATT against Spink1 | -1.57 (inactive)
44 | GGAUGAGUUAAGUUUCUCATT against Sh3d19 | -1.57 (inactive)

Row | Sequence | z-score
45 | GGAGGUUGUGAUCUUGAAATT against Tbc1d23 | -0.000244 (inactive)
46 | GCAUGCUGACACUUACUUUTT against Olfr878 | -0.872 (inactive)
47 | UGGGCCUUGUAGGCUUCAUTT against Rell2 | 2.3 (active)
48 | CGUGUAAACGCAAUUAAAATT against Zfp870 | 0.272 (inactive)
49 | GGGACUCUAAAAACAAUGATT against Zkscan14 | 2.67 (active)
50 | GGACGAAAUCUUGUCUGAUTT against Atg4b | 2.59 (active)
51 | GGCCUUUAUUCUAUGCAGUTT against Htr3a | 1.59 (inactive)
52 | GCCAUAGCUAUUGUCAUUCTT against Mmp16 | 0.441 (inactive)
53 | GGAUCUUAAGAAGUUCCAATT against Chchd6 | -0.104 (inactive)
54 | GUUCUCAAGUAUCCCAGGCTT against 1110006O24Rik | -0.661 (inactive)
55 | GCCGAUUCUUCAAUGUGCGTT against Ribc1 | -0.242 (inactive)
56 | GGAGAGAAUGGACCAUCUCTT against Rnase10 | -1.16 (inactive)
57 | GCAACGAGGUACUGUUUUATT against Rab7b | 0.626 (inactive)
58 | GGAAUGGACCUCAAAAUUGTT against Vmp1 | 0.532 (inactive)
59 | GGAAUGAUUUUUGUUUGCUTT against Sf3b3 | -1.6 (inactive)
60 | GCUCAGUCUCUUGGGUGGUTT against Cel | 2.27 (active)
61 | GGCCUUGAAGCAGAAGUCUTT against Gfra1 | -1.21 (inactive)
62 | GCGGAACCUAUAUAGGAAUTT against Zfp74 | -0.292 (inactive)
63 | GGCUGUGUUGUCGAUUUCCTT against Nkain3 | 0.351 (inactive)
64 | CCUGUGUGUGAAUCUCGUUTT against C1qb | 1.11 (inactive)
65 | GCUAUUCUGAUGCGUGGAGTT against Coq2 | -1.24 (inactive)
66 | GCUGGAGAACCUCCCUAAATT against Mrps33 | 1.14 (inactive)

Row | Sequence | z-score
67 | GGCUCCUGUAAUGCUAACUTT against Zfp715 | -0.191 (inactive)
68 | GGGUGGGAGACGAAGAUAATT against Usp17lf | -0.12 (inactive)
69 | GGAUCACUGACUUUGAAUUTT against Mob2 | -0.654 (inactive)
70 | CCUGCAUUAGCAUGUUAGGTT against Gfral | -0.483 (inactive)
71 | GGUAACUAUGAAGAGAUCATT against Neu2 | 0.312 (inactive)
72 | GGAUCAUUUCUGGCAAGAGTT against Irf7 | -0.379 (inactive)
73 | GGCUACAAGUGGGAAUUCATT against Cmtm2b | 1.61 (inactive)
74 | GGACAACUUCCUAGGGCUCTT against Esyt3 | 0.248 (inactive)
75 | CGAAGAUUACCUUUCAAGATT against St6galnac3 | 0.371 (inactive)
76 | CCAAGAUUCAUAAGAAGGCTT against Tas2r131 | 0.646 (inactive)
77 | GGGUGACCUUUCCAGAUGATT against Cldn13 | -0.846 (inactive)
78 | GGAAGUAUUAAUGUACAACTT against Msmo1 | 0.0519 (inactive)
79 | GUUCUUUUUCUUCGGUUCCTT against Olfr1020 | 0.769 (inactive)
80 | GGAAUGUCAAUCUUGAGAGTT against Asprv1 | -0.812 (inactive)
81 | GCUCAUGUAUGUGAAUUUGTT against Ptx3 | -1.25 (inactive)
82 | CCUACGACUUCUACUACAUTT against Chst8 | 1.69 (inactive)
83 | GGAAAGAUCUACGAGAUCUTT against Unc5a | 1.04 (inactive)
84 | GGAAUUUAAGGAAGCUGCUTT against Homer1 | -0.698 (inactive)
85 | GGAUUACAGGCAUUUGGUUTT against Hmgn1 | 3.01 (active)
86 | GCUUUUCACAUGAUGUGUUTT against Klrb1a | -0.5 (inactive)
87 | GCCCAUGUGUAAUACAUUUTT against Prps1 | 0.789 (inactive)
88 | GGAUGAAGAGAAAGUUCUATT against Mak | 2.49 (active)

Row | Sequence | z-score
89 | GGAACUCAUGUGAAGCUCCTT against Ssu72 | -0.544 (inactive)
90 | CUCUGUACUUGGGCAGGAATT against Cyp2c65 | 2.9 (active)
91 | CGGAAUCUGACUGGUAUCGTT against Banp | -1.21 (inactive)
92 | GCGCAGAUAUCCUGGUUUGTT against Dhx36 | 2.28 (active)
93 | AUGGAAAAAGUGCACAAUCTT against Olfr1061 | 2.34 (active)
94 | GCAUUCAUCAGGGUUGAUUTT against Wdr20 | -2.43 (active)
95 | GGGUACAAAGGCUGUAGUUTT against Sec61a1 | -2.42 (active)
96 | GCGAAGAGUGAUUGAUCCATT against Myh1 | -0.773 (inactive)
97 | GGACGUAGAAGUUUGGGAGTT against Nupl2 | 1.39 (inactive)
98 | GGAACUCCAGCUUUUGGUCTT against Sox13 | 2.51 (active)
99 | GGAUUACCUAAAUUUAGGATT against Hfm1 | 0.14 (inactive)
100 | GGAUAGUCAGAAAUGGAAATT against Chmp4c | -0.43 (inactive)
101 | CCUCAAAUUAGUGCAGUUATT against Dnah8 | 0.661 (inactive)
102 | GAUCAAAGCGGCGUACUACTT against Dnajc30 | 0.738 (inactive)
103 | GGACUGCUUUUUUUACUCATT against Mta2 | -2.07 (active)
104 | GGUCAAGGAAUUAGUGAUUTT against Tctex1d1 | 0.398 (inactive)
105 | GCGAGAGUGAAAACAUCCATT against Fam78b | 0.331 (inactive)
106 | GGAACAAAACAAAUAGCUATT against Vstm2a | 1.79 (inactive)
107 | CCAUGAGAACCUGAUGAAUTT against Pag1 | -2.38 (active)
108 | CCUCUUGGUUAAAUAAUGUTT against Rnf103 | -1.9 (inactive)
109 | GGAAUGUCACUUUGACUCUTT against Arxes1 | -0.533 (inactive)
